According to PubChem BioAssay AID1159580 (chemical genetic matrix, 2015):
In all, about 5,500 compounds went through this assay and about 2,000 (36%) were called active. Not shown: some 18% with an inconclusive outcome. Rule as the data show it: active = normalized growth mostly below about 0.91 (no sharp cut-off); inconclusive = no clear call, values can overlap the other calls; inactive = mostly above about 0.92. The list shows a part of the results.

Experiment: chemical genetic growth profiling, strain panel (AID 1159580);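 also: tested at 20 µM; growth read once vehicle control cultures reached saturation at 30 °C; 1 = growth at the plate median or of vehicle wells; lower values mean less growth of the strain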
Conditions: growth OD
[1] = S. cerevisiae deletion strains, locus YAL013W, strain DEP1, stronger effect = lower value
[2] = S. cerevisiae deletion strains, locus YGR078C, strain PAC10, stronger effect = lower value
[3] = S. cerevisiae deletion strains, locus YJR075W, strain HOC1, stronger effect = lower value
[4] = S. cerevisiae deletion strains, locus YMR307W, strain GAS1, stronger effect = lower value
[5] = S. cerevisiae deletion strains, locus YNL153C, strain GIM3, stronger effect = lower value

Measured: normalized growth

COc1ccccc1N1CCN(S(=O)(=O)c2ccc(C(F)(F)F)cc2)CC1
inactive: [1] 1 | S. cerevisiae deletion strains, locus YBR229C, strain ROT2, stronger effect = lower value 0.99 | S. cerevisiae deletion strains, locus YCL061C, strain MRC1, stronger effect = lower value 0.985 | S. cerevisiae deletion strains, locus YDL101C, strain DUN1, stronger effect = lower value 1.01 | S. cerevisiae deletion strains, locus YDR150W, strain NUM1, stronger effect = lower value 0.989 | S. cerevisiae deletion strains, locus YEL061C, strain CIN8, stronger effect = lower value 1.02 | [2] 1 | S. cerevisiae deletion strains, locus YHR030C, strain SLT2, stronger effect = lower value 1.09 | S. cerevisiae deletion strains, locus YHR087W, strain rtc3, stronger effect = lower value 1.03 | S. cerevisiae deletion strains, locus YJL187C, strain SWE1, stronger effect = lower value 0.985 | S. cerevisiae deletion strains, locus YJR043C, strain POL32, stronger effect = lower value 0.998 | [3] 0.99 | S. cerevisiae deletion strains, locus YKL190W, strain CNB1, stronger effect = lower value 0.965 | S. cerevisiae deletion strains, locus YLR039C, strain RIC1, stronger effect = lower value 0.952 | S. cerevisiae deletion strains, locus YLR058C, strain SHM2 (second series), stronger effect = lower value 0.987 | S. cerevisiae deletion strains, locus YLR085C, strain ARP6, stronger effect = lower value 0.927 | S. cerevisiae deletion strains, locus YLR262C, strain YPT6, stronger effect = lower value 0.962 | S. cerevisiae deletion strains, locus YML094W, strain GIM5, stronger effect = lower value 0.995 | S. cerevisiae deletion strains, locus YMR219W, strain ESC1, stronger effect = lower value 0.989 | S. cerevisiae deletion strains, locus YMR263W, strain SAP30, stronger effect = lower value 0.977 | [4] 1.04 | [5] 1 | S. cerevisiae deletion strains, locus YNL298W, strain CLA4 (second series), stronger effect = lower value 1.01 | S. cerevisiae deletion strains, locus YNL322C, strain KRE1, stronger effect = lower value 0.99 | S. cerevisiae deletion strains, locus YNR030W, strain Alg12, stronger effect = lower value 1 | S. cerevisiae deletion strains, locus YOL006C, strain TOP1, stronger effect = lower value 1.03 | S. cerevisiae deletion strains, locus YPL055C, strain LGE1, stronger effect = lower value 0.988 | S. cerevisiae deletion strains, locus YPL241C, strain CIN2, stronger effect = lower value 0.888 | S. cerevisiae deletion strains, locus YPR135W, strain CTF4, stronger effect = lower value 0.983 | S. cerevisiae strains, strain wild type, stronger effect = lower value 0.976

NCCNC(=O)c1ncsc1-c1cccc(F)c1
inactive: [1] 1.02 | S. cerevisiae deletion strains, locus YAL040C, strain CLN3, stronger effect = lower value 0.986 | S. cerevisiae deletion strains, locus YCL061C, strain MRC1 (second series), stronger effect = lower value 0.991 | S. cerevisiae deletion strains, locus YDR363W, strain ESC2, stronger effect = lower value 1.02 | S. cerevisiae deletion strains, locus YER002W, strain NOP16, stronger effect = lower value 1 | [2] 0.989 | [3] 1.01 | [4] 1 | S. cerevisiae deletion strains, locus YNL128W, strain TEP1, stronger effect = lower value 0.99 | [5] 0.983 | S. cerevisiae deletion strains, locus YNL175C, strain NOP13, stronger effect = lower value 0.984 | S. cerevisiae deletion strains, locus YNL197C, strain WHI3, stronger effect = lower value 0.989 | S. cerevisiae deletion strains, locus YNL224C, strain SQS1, stronger effect = lower value 0.996 | S. cerevisiae deletion strains, locus YOR083W, strain WHI5 (second series), stronger effect = lower value 0.974
